# According to publication PMC7862700, “An all-to-all approach to the identification of sequence-specific readers for epigenetic DNA modifications on cytosine”:
# How the values were obtained:
# Test in all cases: DAPPL (digital affinity profiling via proximity ligation, sequencing); 10 mM Tris-HCl pH 7.5, 50 mM NaCl, 1 mM DTT, 4% glycerol, room temperature, 30 min; GST-TFs on glutathione beads, 16-mer random dsDNA library, 0.1% formaldehyde crosslink after washing; high values mean tight binding
# FEV = target: T1, FEV (Homo sapiens, UniProt Q99581 1-238); conditions: protein: recombinant; tags: N-terminal GST; dsDNA, one strand shown
# T1 sequence: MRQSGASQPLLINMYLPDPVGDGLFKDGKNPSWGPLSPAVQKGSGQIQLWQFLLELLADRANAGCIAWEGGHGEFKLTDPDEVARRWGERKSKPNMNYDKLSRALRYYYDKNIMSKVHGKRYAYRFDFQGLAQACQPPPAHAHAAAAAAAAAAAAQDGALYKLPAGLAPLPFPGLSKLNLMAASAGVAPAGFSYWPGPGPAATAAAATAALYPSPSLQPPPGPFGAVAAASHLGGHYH
# How it was run: (§1)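 Sequencing on an Illumina NextSeq500 followed washing, crosslinking with 0.1% formaldehyde, proximity ligation (BsaI/T4 ligase, 1 h, 37 °C) and PCR amplification of pools that had been incubated for 30 min at room temperature with 200 nmole of a random double-stranded 16-mer DNA library in Tris/NaCl/DTT/glycerol buffer. Each pool held DNA-barcoded human transcription factors, expressed in yeast as GST fusions and captured on glutathione beads, plus a tag-only sample. Binding signal is a hexamer's read frequency for a factor divided by its frequency in the tag-only sample.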
# ETV5 = ETV5 (Homo sapiens, UniProt P41161 1-510); conditions: protein: recombinant; tags: N-terminal GST; dsDNA, one strand shown
# How it was run: as §1
# HSF1 = HSF1 (Homo sapiens, UniProt Q00613 1-529); conditions: protein: recombinant; tags: N-terminal GST; chain copies: 3; dsDNA, one strand shown
# How it was run: as §1
# SPIC = target: T2, SPIC (Homo sapiens, UniProt Q8N5J4 1-248); conditions: protein: recombinant; tags: N-terminal GST; dsDNA, one strand shown
# T2 sequence: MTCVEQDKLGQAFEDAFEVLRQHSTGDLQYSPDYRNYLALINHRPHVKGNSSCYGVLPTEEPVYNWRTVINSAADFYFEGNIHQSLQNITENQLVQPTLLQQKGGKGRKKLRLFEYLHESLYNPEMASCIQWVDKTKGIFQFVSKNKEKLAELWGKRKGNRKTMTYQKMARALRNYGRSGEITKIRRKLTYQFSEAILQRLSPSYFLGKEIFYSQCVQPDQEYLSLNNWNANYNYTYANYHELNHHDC
# How it was run: as §1
# ELF4 = ELF4 (Homo sapiens, UniProt Q99607 1-663); conditions: protein: recombinant; tags: N-terminal GST; dsDNA, one strand shown
# How it was run: as §1
# ELK4 = target: T3, ELK4 (Homo sapiens, UniProt P28324-2 1-405); conditions: protein: recombinant; tags: N-terminal GST; dsDNA, one strand shown
# T3 sequence: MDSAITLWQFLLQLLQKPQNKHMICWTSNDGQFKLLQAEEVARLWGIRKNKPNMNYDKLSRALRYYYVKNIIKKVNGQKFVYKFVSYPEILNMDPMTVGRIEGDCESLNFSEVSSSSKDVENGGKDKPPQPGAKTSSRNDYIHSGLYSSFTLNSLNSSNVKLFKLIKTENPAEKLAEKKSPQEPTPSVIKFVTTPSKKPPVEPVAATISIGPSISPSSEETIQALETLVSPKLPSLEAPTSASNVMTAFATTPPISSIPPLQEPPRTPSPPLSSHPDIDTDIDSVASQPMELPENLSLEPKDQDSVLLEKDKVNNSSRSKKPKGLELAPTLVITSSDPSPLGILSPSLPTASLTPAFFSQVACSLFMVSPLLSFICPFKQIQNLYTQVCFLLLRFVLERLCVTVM
# How it was run: as §1
# ETV2 = target: T4, ETV2 (Homo sapiens, UniProt O00321 1-342); conditions: protein: recombinant; tags: N-terminal GST; dsDNA, one strand shown
# T4 sequence: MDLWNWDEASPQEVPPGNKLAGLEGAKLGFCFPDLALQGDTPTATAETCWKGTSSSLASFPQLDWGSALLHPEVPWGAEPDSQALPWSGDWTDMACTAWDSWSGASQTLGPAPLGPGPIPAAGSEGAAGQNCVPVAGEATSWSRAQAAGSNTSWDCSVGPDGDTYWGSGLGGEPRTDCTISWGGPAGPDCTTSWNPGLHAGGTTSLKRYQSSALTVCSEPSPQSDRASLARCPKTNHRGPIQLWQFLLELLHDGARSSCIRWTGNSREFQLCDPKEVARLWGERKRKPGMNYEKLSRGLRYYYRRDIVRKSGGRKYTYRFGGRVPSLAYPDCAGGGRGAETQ
# How it was run: as §1
# ELF3 = target: T5, ELF3 (Homo sapiens, UniProt P78545 1-371); conditions: protein: recombinant; tags: N-terminal GST; dsDNA, one strand shown
# T5 sequence: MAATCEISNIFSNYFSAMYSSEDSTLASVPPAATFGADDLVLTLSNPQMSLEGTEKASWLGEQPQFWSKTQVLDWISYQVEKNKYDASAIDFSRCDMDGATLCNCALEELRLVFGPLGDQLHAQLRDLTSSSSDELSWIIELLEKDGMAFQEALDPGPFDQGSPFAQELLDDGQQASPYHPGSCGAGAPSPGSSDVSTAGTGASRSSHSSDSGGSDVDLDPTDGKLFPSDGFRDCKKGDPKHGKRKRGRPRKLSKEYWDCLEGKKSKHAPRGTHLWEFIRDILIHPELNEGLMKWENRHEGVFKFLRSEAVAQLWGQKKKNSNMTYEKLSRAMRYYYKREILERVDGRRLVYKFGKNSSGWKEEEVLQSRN
# How it was run: as §1
# CRX = CRX (Homo sapiens, UniProt O43186 1-299); conditions: protein: recombinant; tags: N-terminal GST; dsDNA, one strand shown
# How it was run: as §1
# ETV1 = ETV1 (Homo sapiens, UniProt P50549 1-477); conditions: protein: recombinant; tags: N-terminal GST; dsDNA, one strand shown
# How it was run: as §1
# ERF = target: T6, ERF (Homo sapiens, UniProt P50548 1-548); conditions: protein: recombinant; tags: N-terminal GST; dsDNA, one strand shown
# T6 sequence: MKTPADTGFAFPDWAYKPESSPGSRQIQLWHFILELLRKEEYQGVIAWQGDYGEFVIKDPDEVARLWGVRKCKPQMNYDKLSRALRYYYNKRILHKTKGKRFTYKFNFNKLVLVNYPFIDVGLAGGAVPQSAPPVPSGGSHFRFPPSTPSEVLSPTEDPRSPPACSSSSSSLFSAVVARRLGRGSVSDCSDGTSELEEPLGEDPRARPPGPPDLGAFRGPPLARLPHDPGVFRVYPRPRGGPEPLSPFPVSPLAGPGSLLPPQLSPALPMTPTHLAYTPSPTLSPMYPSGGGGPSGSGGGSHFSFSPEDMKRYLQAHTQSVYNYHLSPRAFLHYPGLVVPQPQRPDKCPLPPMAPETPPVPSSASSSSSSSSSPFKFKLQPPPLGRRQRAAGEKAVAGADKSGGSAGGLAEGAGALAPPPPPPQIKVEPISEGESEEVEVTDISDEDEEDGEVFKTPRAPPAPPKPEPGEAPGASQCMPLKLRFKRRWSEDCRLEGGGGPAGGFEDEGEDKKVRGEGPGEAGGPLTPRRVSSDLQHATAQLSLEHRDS
# How it was run: as §1
# ETV3L = target: T7, ETV3L (Homo sapiens, UniProt Q6ZN32 1-361); conditions: protein: recombinant; tags: N-terminal GST; dsDNA, one strand shown
# T7 sequence: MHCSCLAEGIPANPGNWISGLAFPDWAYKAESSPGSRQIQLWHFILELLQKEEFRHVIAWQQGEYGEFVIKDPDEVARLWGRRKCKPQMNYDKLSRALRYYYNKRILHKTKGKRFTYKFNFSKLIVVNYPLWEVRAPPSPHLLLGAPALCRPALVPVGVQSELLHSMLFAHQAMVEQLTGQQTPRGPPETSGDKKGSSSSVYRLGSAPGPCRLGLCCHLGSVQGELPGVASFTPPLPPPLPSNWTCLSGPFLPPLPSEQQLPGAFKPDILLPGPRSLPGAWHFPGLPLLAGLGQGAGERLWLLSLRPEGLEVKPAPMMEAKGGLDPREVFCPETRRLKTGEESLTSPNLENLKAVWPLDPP
# How it was run: as §1
# ETS2 = target: T8, ETS2 (Homo sapiens, UniProt P15036 1-469); conditions: protein: recombinant; tags: N-terminal GST; dsDNA, one strand shown
# T8 sequence: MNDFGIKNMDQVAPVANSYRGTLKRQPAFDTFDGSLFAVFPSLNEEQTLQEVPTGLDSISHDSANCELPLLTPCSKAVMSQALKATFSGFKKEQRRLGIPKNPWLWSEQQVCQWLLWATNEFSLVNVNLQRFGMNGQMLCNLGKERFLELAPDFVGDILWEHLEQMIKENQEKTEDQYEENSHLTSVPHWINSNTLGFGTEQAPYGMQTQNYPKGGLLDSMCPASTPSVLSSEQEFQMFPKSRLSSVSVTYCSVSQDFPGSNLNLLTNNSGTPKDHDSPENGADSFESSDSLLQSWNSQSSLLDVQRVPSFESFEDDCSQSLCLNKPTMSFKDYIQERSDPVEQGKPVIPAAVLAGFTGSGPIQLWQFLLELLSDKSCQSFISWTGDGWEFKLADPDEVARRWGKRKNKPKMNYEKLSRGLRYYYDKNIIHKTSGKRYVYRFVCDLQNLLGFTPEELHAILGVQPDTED
# How it was run: as §1
# SPDEF = target: T9, SPDEF (Homo sapiens, UniProt O95238 1-335); conditions: protein: recombinant; tags: N-terminal GST; dsDNA, one strand shown
# T9 sequence: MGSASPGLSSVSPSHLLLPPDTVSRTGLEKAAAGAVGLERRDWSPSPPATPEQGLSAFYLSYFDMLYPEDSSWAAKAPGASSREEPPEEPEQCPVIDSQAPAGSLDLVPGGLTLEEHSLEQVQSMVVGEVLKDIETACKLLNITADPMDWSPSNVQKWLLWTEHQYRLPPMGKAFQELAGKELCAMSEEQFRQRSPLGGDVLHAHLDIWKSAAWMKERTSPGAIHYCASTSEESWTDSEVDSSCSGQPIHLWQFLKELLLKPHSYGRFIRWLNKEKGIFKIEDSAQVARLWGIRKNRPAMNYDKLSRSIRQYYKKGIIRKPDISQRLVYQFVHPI
# How it was run: as §1
# ETV7 = target: T10, ETV7 (Homo sapiens, UniProt Q9Y603 1-341); conditions: protein: recombinant; tags: N-terminal GST; dsDNA, one strand shown
# T10 sequence: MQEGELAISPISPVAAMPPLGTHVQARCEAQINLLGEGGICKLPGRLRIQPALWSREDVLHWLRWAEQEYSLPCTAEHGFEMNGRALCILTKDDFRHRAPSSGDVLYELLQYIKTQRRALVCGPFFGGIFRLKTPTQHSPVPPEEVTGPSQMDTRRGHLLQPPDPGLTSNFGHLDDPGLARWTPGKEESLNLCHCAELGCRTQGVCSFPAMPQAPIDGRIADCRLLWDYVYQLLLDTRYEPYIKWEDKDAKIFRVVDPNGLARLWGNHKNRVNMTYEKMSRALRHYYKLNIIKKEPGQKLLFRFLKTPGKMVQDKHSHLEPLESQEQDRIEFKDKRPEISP
# How it was run: as §1
# ELF5 = target: T11, ELF5 (Homo sapiens, UniProt Q9UKW6-2 1-255); conditions: protein: recombinant; tags: N-terminal GST; dsDNA, one strand shown
# T11 sequence: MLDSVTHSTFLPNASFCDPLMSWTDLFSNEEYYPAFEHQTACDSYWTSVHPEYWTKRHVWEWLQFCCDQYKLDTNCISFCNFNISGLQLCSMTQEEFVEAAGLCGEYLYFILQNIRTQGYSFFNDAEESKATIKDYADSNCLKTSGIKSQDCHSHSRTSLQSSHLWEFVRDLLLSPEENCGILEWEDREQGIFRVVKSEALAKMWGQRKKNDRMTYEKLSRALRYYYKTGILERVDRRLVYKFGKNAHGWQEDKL
# How it was run: as §1
# ETV3 = target: T12, ETV3 (Homo sapiens, UniProt P41162-2 1-143); conditions: protein: recombinant; tags: N-terminal GST; dsDNA, one strand shown
# T12 sequence: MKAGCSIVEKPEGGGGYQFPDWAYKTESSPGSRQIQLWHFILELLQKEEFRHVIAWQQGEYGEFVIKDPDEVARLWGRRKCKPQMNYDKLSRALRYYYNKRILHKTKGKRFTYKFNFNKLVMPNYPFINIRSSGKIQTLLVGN
# How it was run: as §1
# ETV6 = ETV6 (Homo sapiens, UniProt P41212 1-452); conditions: protein: recombinant; tags: N-terminal GST; dsDNA, one strand shown
# How it was run: as §1
# Sequence of HSF1 (Q00613 whole entry): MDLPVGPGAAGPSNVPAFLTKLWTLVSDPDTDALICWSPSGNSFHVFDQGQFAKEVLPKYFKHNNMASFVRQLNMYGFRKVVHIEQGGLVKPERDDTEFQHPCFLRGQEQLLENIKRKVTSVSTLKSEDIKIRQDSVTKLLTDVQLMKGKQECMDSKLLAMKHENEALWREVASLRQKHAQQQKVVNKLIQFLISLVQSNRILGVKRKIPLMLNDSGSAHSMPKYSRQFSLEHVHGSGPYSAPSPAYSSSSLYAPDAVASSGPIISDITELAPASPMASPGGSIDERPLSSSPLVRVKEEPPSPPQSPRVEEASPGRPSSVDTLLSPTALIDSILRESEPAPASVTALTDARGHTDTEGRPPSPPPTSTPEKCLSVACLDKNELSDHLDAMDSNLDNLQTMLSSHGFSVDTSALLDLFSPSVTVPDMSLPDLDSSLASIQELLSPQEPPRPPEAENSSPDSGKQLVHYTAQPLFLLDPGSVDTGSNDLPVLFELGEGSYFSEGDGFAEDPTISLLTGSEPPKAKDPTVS
# Sequence of ETV6 (P41212 whole entry): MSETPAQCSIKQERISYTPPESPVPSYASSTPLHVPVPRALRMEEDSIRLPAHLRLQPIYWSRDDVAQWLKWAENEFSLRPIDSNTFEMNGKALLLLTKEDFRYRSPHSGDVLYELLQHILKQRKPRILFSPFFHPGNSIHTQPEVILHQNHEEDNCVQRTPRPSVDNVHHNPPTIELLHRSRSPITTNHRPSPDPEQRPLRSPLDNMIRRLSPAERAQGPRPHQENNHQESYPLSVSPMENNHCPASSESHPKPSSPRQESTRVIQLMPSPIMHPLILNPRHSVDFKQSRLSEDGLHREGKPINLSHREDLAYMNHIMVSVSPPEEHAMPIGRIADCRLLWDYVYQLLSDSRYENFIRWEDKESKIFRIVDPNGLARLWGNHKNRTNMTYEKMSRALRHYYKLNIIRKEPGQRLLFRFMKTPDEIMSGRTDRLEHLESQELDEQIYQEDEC
# Sequence of ETV5 (P41161 whole entry): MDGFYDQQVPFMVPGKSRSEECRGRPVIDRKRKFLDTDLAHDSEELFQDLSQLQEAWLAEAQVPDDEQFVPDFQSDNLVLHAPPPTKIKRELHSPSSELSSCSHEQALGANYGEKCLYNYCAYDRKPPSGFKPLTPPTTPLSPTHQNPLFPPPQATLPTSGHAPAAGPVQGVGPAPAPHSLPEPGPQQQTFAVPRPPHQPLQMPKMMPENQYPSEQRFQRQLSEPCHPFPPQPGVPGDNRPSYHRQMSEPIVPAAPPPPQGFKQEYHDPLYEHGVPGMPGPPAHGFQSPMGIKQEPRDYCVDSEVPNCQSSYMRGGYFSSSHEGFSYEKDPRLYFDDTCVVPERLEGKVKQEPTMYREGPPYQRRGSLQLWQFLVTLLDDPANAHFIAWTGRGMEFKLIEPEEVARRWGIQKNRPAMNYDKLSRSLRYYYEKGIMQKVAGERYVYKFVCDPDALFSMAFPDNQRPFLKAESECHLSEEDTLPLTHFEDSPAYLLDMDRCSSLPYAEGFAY
# Sequence of ETV1 (P50549 whole entry): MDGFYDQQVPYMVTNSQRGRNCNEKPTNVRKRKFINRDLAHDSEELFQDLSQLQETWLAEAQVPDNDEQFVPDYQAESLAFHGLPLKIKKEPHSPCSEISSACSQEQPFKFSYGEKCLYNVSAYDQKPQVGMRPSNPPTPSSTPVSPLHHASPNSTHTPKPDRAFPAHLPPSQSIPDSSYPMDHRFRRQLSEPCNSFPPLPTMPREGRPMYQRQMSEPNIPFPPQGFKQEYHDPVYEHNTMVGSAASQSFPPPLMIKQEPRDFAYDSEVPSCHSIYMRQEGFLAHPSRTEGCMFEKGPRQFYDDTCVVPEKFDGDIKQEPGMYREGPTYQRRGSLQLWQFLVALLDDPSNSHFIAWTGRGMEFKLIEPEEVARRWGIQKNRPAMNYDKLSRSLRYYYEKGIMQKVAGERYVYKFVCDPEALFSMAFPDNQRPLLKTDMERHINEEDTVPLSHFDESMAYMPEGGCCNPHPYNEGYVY
# Sequence of ELF4 (Q99607 whole entry): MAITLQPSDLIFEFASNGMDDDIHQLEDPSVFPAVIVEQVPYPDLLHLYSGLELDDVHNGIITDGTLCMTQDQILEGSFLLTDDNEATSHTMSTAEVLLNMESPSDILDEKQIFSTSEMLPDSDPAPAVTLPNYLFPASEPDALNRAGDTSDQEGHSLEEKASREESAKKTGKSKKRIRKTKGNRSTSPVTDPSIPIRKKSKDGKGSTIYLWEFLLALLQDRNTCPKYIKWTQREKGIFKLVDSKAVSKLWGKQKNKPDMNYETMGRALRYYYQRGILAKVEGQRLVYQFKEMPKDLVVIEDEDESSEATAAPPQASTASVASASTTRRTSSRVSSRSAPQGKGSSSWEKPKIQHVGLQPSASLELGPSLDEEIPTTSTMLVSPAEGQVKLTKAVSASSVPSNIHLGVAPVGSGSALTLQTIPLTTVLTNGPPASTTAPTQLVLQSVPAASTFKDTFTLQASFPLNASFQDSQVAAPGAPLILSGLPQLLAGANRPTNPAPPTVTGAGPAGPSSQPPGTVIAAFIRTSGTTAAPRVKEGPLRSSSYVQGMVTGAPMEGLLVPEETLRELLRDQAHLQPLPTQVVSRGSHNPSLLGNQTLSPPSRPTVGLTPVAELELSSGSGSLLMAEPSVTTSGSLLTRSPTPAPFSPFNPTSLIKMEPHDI
# Sequence of CRX (O43186 whole entry): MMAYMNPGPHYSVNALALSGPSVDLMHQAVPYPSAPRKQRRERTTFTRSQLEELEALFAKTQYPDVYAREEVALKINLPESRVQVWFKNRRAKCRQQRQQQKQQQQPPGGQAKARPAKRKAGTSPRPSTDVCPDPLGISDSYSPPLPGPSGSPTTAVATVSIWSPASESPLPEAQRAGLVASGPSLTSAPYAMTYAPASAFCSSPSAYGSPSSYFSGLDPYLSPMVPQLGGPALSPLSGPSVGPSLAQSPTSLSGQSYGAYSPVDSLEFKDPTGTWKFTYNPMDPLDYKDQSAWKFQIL
sequence,measurement,setting,value
ATACCC,binding signal,FEV,"1.17 fold enrichment (6-mer frequency, TF over GST control)"
same,binding signal,ETV5,"1.16 fold enrichment (6-mer frequency, TF over GST control)"
same,binding signal,HSF1,"1 fold enrichment (6-mer frequency, TF over GST control)"
same,binding signal,SPIC,"1.2 fold enrichment (6-mer frequency, TF over GST control)"
same,binding signal,ELF4,"1.13 fold enrichment (6-mer frequency, TF over GST control)"
same,binding signal,ELK4,"1.16 fold enrichment (6-mer frequency, TF over GST control)"
same,binding signal,ETV2,"1.24 fold enrichment (6-mer frequency, TF over GST control)"
same,binding signal,ELF3,"1.16 fold enrichment (6-mer frequency, TF over GST control)"
same,binding signal,CRX,"1.2 fold enrichment (6-mer frequency, TF over GST control)"
same,binding signal,ETV1,"1.23 fold enrichment (6-mer frequency, TF over GST control)"
same,binding signal,ERF,"1.14 fold enrichment (6-mer frequency, TF over GST control)"
same,binding signal,ETV3L,"1.18 fold enrichment (6-mer frequency, TF over GST control)"
same,binding signal,ETS2,"1.24 fold enrichment (6-mer frequency, TF over GST control)"
same,binding signal,SPDEF,"1.27 fold enrichment (6-mer frequency, TF over GST control)"
same,binding signal,ETV7,"1.18 fold enrichment (6-mer frequency, TF over GST control)"
same,binding signal,ELF5,"1.18 fold enrichment (6-mer frequency, TF over GST control)"
same,binding signal,ETV3,"1.18 fold enrichment (6-mer frequency, TF over GST control)"
same,binding signal,ETV6,"1.09 fold enrichment (6-mer frequency, TF over GST control)"
